ID4 SMM = binders of human ID4 protein. small molecule microarray, Flag-ID4 binding, fluorescence F/B. 31,000 tested, 1.2% active. calls only. AID 624137. P47928; call rule not given here;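 note: a binder raises fluorescence above local background on the spot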
Target sequence (P47928 whole entry, looked up): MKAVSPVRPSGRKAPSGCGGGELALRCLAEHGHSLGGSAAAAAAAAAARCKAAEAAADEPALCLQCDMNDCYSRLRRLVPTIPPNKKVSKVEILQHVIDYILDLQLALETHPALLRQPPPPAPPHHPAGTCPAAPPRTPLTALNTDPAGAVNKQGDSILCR
Calls only; . = inactive; + = active, no number. Shown is part of a subset that was picked to be rich in hits.

SMILES	ID4 SMM
CC(=O)NNC(=O)N1Cc2ccccc2Oc2ccc(Cl)cc21	+
O=C(NCc1ccccn1)Nc1ccc(F)cc1F	.
O=C(CSc1ncnc2sc(-c3ccccc3)cc12)Nc1ccccc1Cl	.
CCCNCC(O)COc1ccccc1C(=O)CCc1ccccc1 (stereo not given)	.
O=C(Nc1ccc(S(=O)(=O)NCC2CCCO2)cc1)C1CCCO1 (stereo not given)	.
Cc1ccc(C(=O)C2C(=O)C(=O)N(Cc3cccnc3)C2c2cccc(Oc3ccccc3)c2)o1 (stereo not given)	.
O=C(NCc1cccnc1)c1cc(-c2ccccc2)on1	.
C[C@@H]1CN([C@@H](C)CO)C(=O)c2cc(-c3ccc(F)cc3)cnc2O[C@@H]1CN(C)C(=O)Nc1ccccc1F	+
COc1ccc(OC(C)C(=O)Nc2cc(C)ccc2OC)cc1 (stereo not given)	.
COC(=O)c1ccc(OCC(O)Cn2c(C)nc3ccccc32)cc1 (stereo not given)	+
CC(CNC(=O)c1ccco1)NC(=O)c1ccco1 (stereo not given)	+
C[C@H]1CCCCO[C@@H](CN(C)C(=O)Nc2ccccc2)[C@@H](C)CN([C@@H](C)CO)C(=O)c2cc(NS(C)(=O)=O)ccc2O1	.
CC(NS(=O)(=O)c1ccc(F)cc1)C(=O)Nc1ccc(C(N)=O)cc1 (stereo not given)	.
Cc1ccc(N(CC(=O)Nc2c(C)n(C)n(-c3ccccc3)c2=O)S(C)(=O)=O)cc1Cl	+
C[C@@H]1CCCCO[C@@H](CN(C)C(=O)Nc2ccccc2)[C@H](C)CN([C@H](C)CO)C(=O)c2cc(NC(=O)Nc3ccccc3)ccc2O1	+
CCc1c(C)nc(SCC(=O)Nc2ccc(Cl)cc2)[nH]c1=O	.
CCSc1n[nH]c(-c2c(Cl)c(CC)nn2C)n1	.
CC(=O)Nc1ccc(NC(=O)CNS(=O)(=O)c2c(C)cc(C)cc2C)cc1	+
O=C1c2ccccc2C(=O)N1C[C@@H]1CCCN(Cc2ccc(OCCO)cc2)C1	+
O=C(O)c1cc(NC(=O)C2CCCO2)cc(NC(=O)C2CCCO2)c1 (stereo not given)	+
COC(=O)CN(c1ccc2c(c1)OCCO2)S(C)(=O)=O	.
C[C@H](CO)N1C[C@H](C)[C@H](CN(C)Cc2ccccc2)OCCCC[C@H](C)Oc2ccc(NS(=O)(=O)c3cccs3)cc2C1=O	.
C[C@@H]1CN([C@@H](C)CO)C(=O)c2cc(NS(C)(=O)=O)ccc2O[C@@H](C)CCCCO[C@@H]1CN(C)C(=O)Nc1ccccc1	+
CCOc1ccc(NC(=O)C2CC=CCC2C(=O)O)cc1 (stereo not given)	.
Cc1cc(C)nc(Nc2n[nH]c(-c3cccnc3)n2)n1	.
SMILES	ID4 SMM
C[C@@H]1CN([C@H](C)CO)C(=O)c2cc(/C=C/c3ccccc3)cnc2O[C@@H]1CN(C)C(=O)Nc1ccc(C(F)(F)F)cc1	.
O=P(CCNCc1cccnc1)(c1ccccc1)c1ccccc1	+
CC(C)C#Cc1cnc2c(c1)C(=O)N([C@@H](C)CO)C[C@H](C)[C@@H](CN(C)C(=O)c1cccnc1)O2	.
NN(CCO)C(=S)NCc1ccc(Cl)cc1	.
O=C(CCS(=O)(=O)c1ccc(Br)s1)NC(c1ccccc1)c1ccccc1	.
NCCCc1nc2cc3ccccc3cc2[nH]1	.
C[C@@H]1CN([C@@H](C)CO)C(=O)c2cc(-c3ccc(C(=O)N(C)C)cc3)cnc2O[C@@H]1CN(C)C	.
COC(=O)c1ccc(Cl)c(NC(=O)CSc2nnc(-c3cc(OC)cc(OC)c3)o2)c1	.
COC(=O)c1ccccc1NC(=O)CNC(=O)c1ccccc1	.
CS(=O)(=O)N(CC(=O)Nc1ccc(F)c(F)c1)c1ccccc1Br	.
Cc1nc(SCC(=O)Nc2cccc(C(=O)O)c2)[nH]c(=O)c1C	.
C[C@H](CO)N1C[C@H](C)[C@H](CN(C)C(=O)Nc2ccccc2)Oc2ncc(/C=C/c3ccccc3)cc2C1=O	+
Cc1cc(C)nc(SC(C)C(=O)Nc2ccc(Cl)c(Cl)c2)n1 (stereo not given)	.
O=C(NCc1cccnc1)C(=O)Nc1cccc(Cl)c1Cl	.
Cn1c(SCC(=O)Nc2ccc3ccccc3c2)nnc1-c1cc2ccccc2o1	.
CN1CCN(C(=O)C2=C[C@@H](c3ccc4c(c3)OCO4)C[C@@H](OCCCCO)O2)CC1	+
O=S(=O)(N[C@@H]1CCCN(Cc2ccc(OCCO)cc2)C1)c1ccc(-c2ccccc2)cc1	.
Cc1cc(Cl)ccc1NC(=O)CSc1nnc(-c2ccc(Br)cc2)n1C	.
COc1cc(NC(=O)CCC(=O)O)ccc1NC(C)=O	.
CNC[C@H]1Oc2cc(Br)ccc2S(=O)(=O)N([C@@H](C)CO)C[C@H]1C	.
Cn1c(SCc2nc(-c3cccs3)no2)nnc1-c1ccccc1	.
C[C@@H]1CCCCO[C@@H](CN(C)Cc2ccncc2)[C@H](C)CN([C@@H](C)CO)C(=O)c2cc(NC(=O)Nc3ccccc3)ccc2O1	.
CCOc1ccccc1OCC(=O)Nc1ccccc1[N+](=O)[O-]	.
Cc1nc(SCC(=O)c2ccccc2)c(C#N)c(-c2cccc(Cl)c2)c1C(=O)Nc1ccccc1	.

Screens (PubChem BioAssay)
